Results on 40 molecules are retold here after PubChem BioAssay (Tox21).

Results filed as inconclusive are left out. Entries that show only a call come without a potency. Active and inactive are the calls of the source. Calls follow the shape of the dose curve; as a rule, active = well fitted inhibition curve with a large enough effect in the repeat runs; inconclusive = weak or mixed curves; inactive = no such curve, though single readings can be large or run the other way.
Potency is read from the fitted curve at half-maximal effect.

Sequence of Cytochrome P450 2C9 (Homo sapiens) (P11712 whole entry, looked up): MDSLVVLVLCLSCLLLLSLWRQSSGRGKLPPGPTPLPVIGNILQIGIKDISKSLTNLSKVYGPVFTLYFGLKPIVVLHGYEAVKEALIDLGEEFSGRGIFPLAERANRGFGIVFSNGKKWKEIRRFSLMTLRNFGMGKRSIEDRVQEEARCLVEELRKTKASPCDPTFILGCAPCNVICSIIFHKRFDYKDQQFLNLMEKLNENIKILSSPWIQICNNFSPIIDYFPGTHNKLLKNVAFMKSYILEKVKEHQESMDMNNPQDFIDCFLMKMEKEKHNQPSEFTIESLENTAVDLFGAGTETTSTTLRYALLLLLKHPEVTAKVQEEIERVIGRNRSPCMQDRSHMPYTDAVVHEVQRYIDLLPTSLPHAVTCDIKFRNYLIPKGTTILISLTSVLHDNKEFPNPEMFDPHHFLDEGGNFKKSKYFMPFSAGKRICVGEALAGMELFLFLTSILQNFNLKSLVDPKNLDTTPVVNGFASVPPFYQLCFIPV

In the experiment the target is Cytochrome P450 2C9 (Homo sapiens) (UniProt P11712). As to the kind of experiment: Cytochrome P450 Family 2 Subfamily C Member 9 (CYP2C9) small molecule antagonists: luciferase reporter qHTS assay (AID 1671198). Also: nearly all actives have a fitted effect of over 50% in size. The conditions noted are these: P450-Glo CYP2C9 enzyme assay, luciferin luminescence; series mostly up to 115 µM. From the text:
U.S. Tox21 Program National Center for Advancing Translational Sciences [NCATS] U.S. Environmental Protection Agency [EPA] National Institutes of Environmental Health Sciences [NIEHS] National Toxicology Program [NTP] U.S. Food and Drug Administration [FDA] Tox21 Assay Overview: Cytochrome P450 (CYP) enzymes are membrane-bound hemeproteins that play a key role in metabolism of drugs and xenobiotics. Evaluation of the effect of chemicals on CYP isozymes is useful to minimize the adverse drug reactions and toxicities in drug development process. Tox21 chemicals were tested for their effect on CYP enzyme activities by using P450-Glo (TM) screening systems (Promega Corporation, Madison, WI). These systems provide a luminescent method containing proluciferin substrates and are converted to luciferin products by CYP isozymes. The luciferin products formed are detected with a luciferin detection reagent, and the amount of light produced is proportional to CYP activity. P450-Glo (TM) CYP2C9 screening system (Catalog. No. V9790) was used to detect the compounds that interfere in CYP2C9 activity.
Tox21 Assay Protocol Summary: Two ul of enzyme-substrate mix was dispensed into medium binding white/solid 1536-well plates (Greiner Bio-One North America Inc., Monroe, NC) using a BioRaptr Flying Reagent Dispenser (FRD, Beckman Coulter, Brea, CA). […] The assay plates were incubated at room temperature for 10 min. Then 2 ul of NADPH regeneration solution was added to each well of the assay plates using an FRD and incubated at 37C for 1 h. The reaction was stopped by adding 4 ul of detection reagent using an FRD and after 20 min incubation at room temperature the luminescence signal was measured using a ViewLux plate reader (Perkin Elmer, Shelton, CT). Data were expressed as relative luminescence units.
As for `COC(=O)C1CC(=O)C(C(=O)OC)CC1=O` (stereo not given), the activity change, negative = inhibition was -7.95% [at 10.5 µM] (inactive).

For the molecule `C[Si](C)(C)C`, the Potency entry is “inactive”.

With `COc1cc(C(=S)N2CCOCC2)cc(OC)c1OC`, the Potency entry was “inactive”.

Consider `Oc1ccccc1-c1nnco1`, for which the Potency entry was “inactive”.

Take `CCCC/C=C/C=C\C=O`: the Potency entry is “inactive”.

As for `CC(C)(C)NC(N)=O`, the Potency entry is “inactive”.

`CC(C)CCCCOC(=O)c1ccccc1C(=O)OCCCCC(C)C`: the Potency was 17.9 µM (active).

Take `C=CCCCCCCCCCCCC`: the Potency result is “inactive”.

For `CCCC/C=C\CCCCCCCCCC=O`, the Potency result was “inactive”.

Consider `O=S(=O)(O)CCN1CCN(CCO)CC1`, for which the Potency entry is “inactive”.

Turning to `CC(=O)NCCCCCC(=O)O`, the Potency result is “inactive”.

For `O=C(O)C(=O)Cc1ccccc1`, the Potency entry was “inactive”.

For the molecule `CCCCNC1CC(C)(C)NC(C)(C)C1`, the Potency result was “inactive”.

`Cc1cccc(C)c1NC(=O)c1ccccc1C(=O)O`: the Potency result is “inactive”.

For `CC(CO)c1ccccc1` (stereo not given), the Potency entry was “inactive”.

In the case of `O=C(c1ccc(O)cc1)c1ccc(O)c(O)c1O`, the Potency entry is “inactive”.

For `O=C(CCNNC(=O)c1ccncc1)NCc1ccccc1`, the Potency is 4.9 µM (active).

With `CC(N)C(=O)OC(C)(C)Cc1ccc(Cl)cc1` (stereo not given), the Potency was 15.5 µM (active).

Take `CCCCCCCCCCl`: the Potency result was “inactive”.

In the case of `CNS(=O)(=O)CCc1ccc2[nH]cc(C3CCN(C)CC3)c2c1`, the Potency result is “inactive”.

For the molecule `O=Cc1ccc(Cl)c(Cl)c1`, the Potency result was “inactive”.

Take `CC(C)c1ccc2cc(C(C)C)ccc2c1`: the Potency entry was “inactive”.

Turning to `COCCOCCOCCOCCO`, the Potency entry was “inactive”.

Consider `CCOCCOC(=O)/C=C/c1ccc(OC)cc1`, for which the Potency was 13.8 µM (active).

Take `CC(C)C(=O)OCc1cccc(OC(=O)[C@@H]2N3C(=O)[C@@H](NC(=O)Cc4ccccc4)[C@H]3SC2(C)C)c1`: the Potency is 12.3 µM (active).

Consider `CCCCCCCCOS(=O)(=O)O`, for which the Potency is 28.3 µM (active).

In the case of `CC(=O)N[C@@H](CCC(=O)O)C(=O)O`, the Potency result was “inactive”.

In the case of `O=C1CC(c2ccc(Cl)cc2)CC(=O)N1`, the Potency entry is “inactive”.

For the molecule `C=COCCOCCOCCOC=C`, the Potency entry was “inactive”.

As for `BrCc1cccc(Oc2ccccc2)c1`, the Potency is 79.6 µM (active).

`Cc1ccccc1N=O`: the Potency entry is “inactive”.

Consider `CC(C)C[C@H](NC(=O)CNC(=O)[C@H](Cc1ccc(O)cc1)NC(=O)[C@H](CO)NC(=O)[C@H](Cc1c[nH]c2ccccc12)NC(=O)[C@H](Cc1cnc[nH]1)NC(=O)[C@@H]1CCC(=O)N1)C(=O)N[C@@H](CCCN=C(N)N)C(=O)N1CCC[C@H]1C(=O)NCC(N)=O` (stereo in doubt), for which the Potency entry was “inactive”.

Turning to `COP(=O)(OC)OC(c1ccc(Cl)cc1)P(=O)(OC)OC` (stereo not given), the Potency entry is “inactive”.

Consider `NS(=O)(=O)c1cc2c(cc1Cl)CN(C1CCCCC1)C2=O`, for which the Potency result was “inactive”.

Take `CCOC(=O)[C@H](CCc1ccccc1)N[C@@H](C)C(=O)N1C(=O)N(C)C[C@H]1C(=O)O`: the Potency entry was “inactive”.

For `CCCCOC(=O)c1ccccc1`, the Potency result is “inactive”.

With `CCOC(=O)CC(=O)c1ccccc1`, the Potency is 35.6 µM (active).

For the molecule `COCCOCCOCCOCCOCCO`, the Potency result is “inactive”.

For the molecule `C=C(C)C1CCC(C)(O)CC1` (stereo not given), the Potency result was “inactive”.

As to `CCCOC(=O)C(C)O` (stereo not given), the Potency entry is “inactive”.
